Drawing on PubChem BioAssay (NCI), this text covers growth for 16 compounds.

Among the test systems are T-47D breast; BT-549 breast; MDA-MB-435 melanoma; SW-620 colon; MCF7 breast; HCT-116 colon; HCC-2998 colon; KM12 colon.
Assay in all cases: NCI-60 one-dose screen, 48 h (100 = growth as untreated, 0 = no growth, -100 = all killed)
Holding throughout (settings): 10 µM unless noted

The panel holds about 83,000 compounds, 20% with a hit somewhere; the sample as a whole holds those more often.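 Cell lines were cultured in 96-well plates, exposed to a single compound concentration, and assessed for percent growth 48 hours later.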 A number with no mark means an inactive call. Active and inactive are the calls of the source. The calls were made as follows: active = growth percent below 10; inactive = the rest.

Regarding `CCCCN1c2nc3ccccc3cc2Sc2cc3ccccc3nc21`, the growth was 13.7% with T-47D breast; 97.1% in the test with BT-549 breast; 151% in the test with MDA-MB-435 melanoma; 94.4% with SW-620 colon; 7.26% (active) in the test on MCF7 breast; 95.1% in the test on HCT-116 colon. In addition, the growth in the test with HCC-2998 colon was 86.5%; with KM12 colon, 68.3%.

Consider `CCCCCCCCCCCCC1CCCC(C)C1` (stereo not drawn), for which the growth is 96.4% with T-47D breast; 102% in the test on BT-549 breast; 104% in the test on MDA-MB-435 melanoma; 101% with SW-620 colon; 93.6% with MCF7 breast; 94.9% with HCT-116 colon. Further, the growth with HCC-2998 colon is 97.7%; in the test with KM12 colon, 91.3%.

On to `Cc1nn(-c2ccccc2)cc1/C=C1\SC(N2CCCCC2)=NC1=O`, for which the growth in the test with T-47D breast was 82.4%; in the test on BT-549 breast it was 88.2%; with MDA-MB-435 melanoma, 92%; in the test on SW-620 colon, 79.8%; in the test on MCF7 breast it was 55.8%; in the test on HCT-116 colon it was 46.7%. Moreover, the growth with HCC-2998 colon is 94.5%; in the test on KM12 colon it was 103%.

On to `Nc1nc2c(c(=O)[nH]1)C1(C(=O)Nc3ccccc31)c1c(nc(N)[nH]c1=O)N2`, for which the growth in the test with T-47D breast is 92.3%; with BT-549 breast, 102%; in the test on MDA-MB-435 melanoma, 106%; in the test on SW-620 colon, 97.3%; with MCF7 breast, 94.8%; in the test with HCT-116 colon, 116%. For the same compound, the growth is 114% in the test on HCC-2998 colon and 101% in the test with KM12 colon.

Take `O=C(CNC(=O)c1cccc2ccccc12)Nc1ccccc1Oc1cccc(O)c1`: the growth in the test with T-47D breast is 42.3% [5 µM]; in the test with BT-549 breast, 18.7% [5 µM]; with MDA-MB-435 melanoma, -48% [5 µM] (active); in the test with SW-620 colon, 20.3% [5 µM]; with MCF7 breast it was 20.5% [5 µM]; in the test with HCT-116 colon, 8.18% [5 µM] (active). In addition, the values for the growth with HCC-2998 colon and with KM12 colon were 58.3% [5 µM] and 22.8% [5 µM], respectively.

In the case of `COc1cnc2c(c1)C(=O)c1c-2n(CCCNC2=NCCS2)c(=O)c2cc(F)ccc12`, the growth is 19.1% in the test on T-47D breast; 13.4% in the test with BT-549 breast; 41.8% with MDA-MB-435 melanoma; -22% (active) in the test on SW-620 colon; 3.19% (active) in the test with MCF7 breast; -75.3% (active) in the test on HCT-116 colon. Besides, the growth in the test on HCC-2998 colon is 65.5%; in the test with KM12 colon, 46.7%.

As for `CN1CCC[C@@H]1CCO[C@](C)(c1ccccc1)c1ccc(Cl)cc1`, the growth was 56.1% with T-47D breast; 69.1% in the test on BT-549 breast; 49.8% in the test on MDA-MB-435 melanoma; 80% in the test with SW-620 colon; 63.3% with MCF7 breast; 47.9% in the test on HCT-116 colon. Moreover, the growth was 61.8% in the test on HCC-2998 colon and 88% in the test on KM12 colon.

For the compound `Cc1cc(C)c(C(=O)c2cccs2)c(C)c1`, the growth with T-47D breast is 102%; with BT-549 breast, 109%; in the test on MDA-MB-435 melanoma, 122%; with SW-620 colon it was 107%; in the test on MCF7 breast it was 99%; in the test with HCT-116 colon it was 101%. The growth with HCC-2998 colon was 106%; in the test with KM12 colon, 110%.

In the case of `O=C(CN1CCN(c2ccc(Cl)cc2)CC1)N1CCN(c2nnc(-c3ccc(Cl)cc3)c(-c3ccc(Cl)cc3)n2)CC1`, the growth with T-47D breast is 52.4%; in the test with BT-549 breast, 89.3%; in the test with MDA-MB-435 melanoma, 73.4%; in the test on SW-620 colon, 80.6%; with MCF7 breast, 56.7%; in the test with HCT-116 colon it was 47.2%. For the same compound, the growth is 84.9% in the test with HCC-2998 colon and 63% in the test on KM12 colon.

As for `O=C1N=C(N2CCOCC2)S/C1=C\c1cn(-c2ccccc2)nc1-c1ccccc1`, the growth in the test on T-47D breast was 62.4%; with BT-549 breast it was 53.8%; with MDA-MB-435 melanoma, 65.3%; in the test with SW-620 colon, 98.8%; in the test on MCF7 breast it was 81.5%; with HCT-116 colon, 64.4%. In addition, the growth in the test with HCC-2998 colon is 100%; in the test on KM12 colon it was 96.4%.

Regarding `CSc1nc(N)c2c(n1)N(C)C=NS2(=O)=O`, the growth is 97.2% in the test on T-47D breast; 100% in the test with BT-549 breast; 111% with MDA-MB-435 melanoma; 102% in the test with SW-620 colon; 102% in the test on MCF7 breast; 102% in the test on HCT-116 colon. Besides, the growth in the test with HCC-2998 colon is 107%; in the test on KM12 colon, 117%.

Consider `CCn1cnc(C[C@H](NC(=O)[C@H](CCCCNC(=O)Nc2cc(C(F)(F)F)cc(C(F)(F)F)c2)NC(=O)Nc2cc(C(F)(F)F)cc(C(F)(F)F)c2)C(=O)OC)c1`, for which the growth was -62.8% [100 µM] (active) in the test on T-47D breast; -35.3% [100 µM] (active) with BT-549 breast; -65.4% [100 µM] (active) in the test on MDA-MB-435 melanoma; -40.9% [100 µM] (active) with SW-620 colon; -47% [100 µM] (active) with MCF7 breast; -100% [100 µM] (active) in the test on HCT-116 colon. For the same compound, the values for the growth in the test on HCC-2998 colon and in the test on KM12 colon were -20.8% [100 µM] (active) and -43% [100 µM] (active), respectively.

As to `COc1c(Br)cc(C(c2cc(Br)c(OC)c(Br)c2)c2ccccc2C(=O)O)cc1Br`, the growth with T-47D breast was 93.6%; in the test with BT-549 breast, 82.8%; in the test on MDA-MB-435 melanoma, 104%; in the test with SW-620 colon, 99.9%; in the test with MCF7 breast, 96.5%; in the test on HCT-116 colon, 90.2%. The growth with HCC-2998 colon is 97.8%; in the test with KM12 colon, 103%.

Turning to `O=C(N/N=C/c1ccc(Cl)cc1Cl)c1ccccc1Nc1cccc(C(F)(F)F)c1`, the growth with T-47D breast is 83.4%; in the test with BT-549 breast, -57.4% (active); in the test with MDA-MB-435 melanoma it was 70.7%; with SW-620 colon it was 84.4%; with MCF7 breast, 280%; with HCT-116 colon, 60.7%. The growth is 88.2% with HCC-2998 colon and 79% with KM12 colon.

Consider `O=C1Nc2ccc(C(=O)O)c(O)c2C1=O`, for which the growth with T-47D breast is 106%; with BT-549 breast, 106%; in the test with MDA-MB-435 melanoma it was 106%; in the test with SW-620 colon it was 104%; in the test with MCF7 breast, 104%; in the test with HCT-116 colon, 108%. Further, the growth in the test with HCC-2998 colon is 117%; in the test with KM12 colon, 106%.

Turning to `NC(=NCCCCCCN=C(N)/N=C(\N)Nc1ccc(Cl)cc1)/N=C(\N)Nc1ccc(Cl)cc1`, the growth was 19.3% in the test with T-47D breast; 10.6% with BT-549 breast; 18.3% with MDA-MB-435 melanoma; 23.4% in the test with SW-620 colon; 7.79% (active) in the test with MCF7 breast; 13.5% with HCT-116 colon. Also, the growth is 15.3% in the test with HCC-2998 colon and -12% (active) in the test with KM12 colon.
